# The campaign covered roughly 48,000 compounds. About 13,000 (27%) showed an effect of 50% or more. Some of the results follow.
# Tested on: Wolbachia pipientis
# Test: Anti-Wolbachia Cell-Based Screen
# Type: functional
# Design: scale not given: in the data most compounds retested in dose-response had high values
# Conditions: 5 µM
row,Structure (SMILES),Percent Effect
1,O=C(CN1CCCS1(=O)=O)Nc1ccc(OC2CCCC2)cc1,-0.8772%
2,CO[C@@H]1CC[C@@H](N(C)C(=O)c2cn3cc(C)ccc3n2)[C@H]1O,56.83%
3,OC1(CNCCc2nc3c(s2)CCCC3)CCNC1 (stereo not given),87.02%
4,CN(Cc1nnc(C2CC2)o1)C(c1ccc(F)cc1)c1cccnc1 (stereo not given),14.1%
5,CC(C)(C)c1ccn(C2(C(=O)O)CCN(c3ccncc3F)CC2)n1,0.05232%
6,Cc1nc(C)n(CC2CN(CCc3ccncc3)CCO2)n1 (stereo not given),-6.873%
7,Cc1nnc(N2CCCC3(CN(c4ccccn4)CCO3)C2)o1.O=C(O)C(F)(F)F (stereo not given),102.3%
8,CCCn1nc(-c2nc(C3CC3)no2)ccc1=O,-1.199%
9,CC(=O)c1cccc(OCCCC(=O)N(C)CCC(F)(F)F)c1,2.017%
10,COC1CCN(C(=O)Cn2nc(C)cc2C)CC1,-14.02%
11,O=C(O)C(F)(F)F.O=C(O)C(F)(F)F.O=C1CC[C@]2(CC[C@@H](NC3CCOC3)CC2)N1Cc1ccncc1 (stereo not given in full),-47.26%
12,CNC(=O)C1(N2CCC[C@H]2C(=O)NC2CCCCC2)CCOCC1.Cl,-2.575%
13,O=C(Nc1cccc(F)c1)C1CCN(Cc2noc(C3CC3)n2)CC1,-5.725%
14,COc1ccc(C(=O)N(C)Cc2cc(C)on2)c(OC)c1,-3.822%
15,Cc1noc(CN(Cc2cccs2)C2CCS(=O)(=O)C2)n1 (stereo not given),99.33%
16,O=C(Nc1nncs1)N1CCCN(C2CCCC2)CC1,-1.803%
17,CCn1cc(CN2CCN(C)C3(CCC(=O)N(CC4CC4)CC3)C2)cn1 (stereo not given),0.5097%
18,C=Cc1ccc(C(=O)N2CCCC(Nc3ccc(OC)cc3)C2)cc1 (stereo not given),13.35%
19,CCCN(C(=O)c1cc2c([nH]c1=O)CCCC2=O)C1CCCCC1,-3.902%
20,CC(c1ccccc1)N(C)C(=O)CN1CCN(c2cnccn2)CC1 (stereo not given),-4.354%
21,CC(=O)Nc1ccc(Cl)c(C(=O)N(C)Cc2nc(C)c[nH]2)c1,-7.642%
22,O=C(c1ccoc1)N1CCc2ncc(Cn3cccn3)n2CC1,85.84%
23,Nc1cc2c(nn1)CCN(C(=O)c1cccc3c1OCO3)C2,99.08%
24,CC(C#N)CNS(=O)(=O)c1ccc(F)c(Br)c1 (stereo not given),-7.227%
25,c1cc(CN2CCCC2c2noc(C3CC3)n2)on1 (stereo not given),95.79%
26,Cc1ncsc1CCN(C)C(=O)CN1CCOC1=O,2.507%
27,CC(c1nc(C2CC2)no1)N1CCN(CCS(C)(=O)=O)CC1 (stereo not given),9.574%

row,Structure (SMILES),Percent Effect
1,CCN1CCC(CNC(=O)Nc2cnn(CC(N)=O)c2)C1 (stereo not given),-9.388%
2,CCCOC1CCCN(C(=O)Cn2cccc(C(F)(F)F)c2=O)C1 (stereo not given),-4.197%
3,Cc1cc2c(=O)n3c(nc2s1)CCN(C(=O)c1ccncc1)CC3,-15.49%
4,CCOC(=O)CCC(=O)N1CC(c2nc(Cc3ccccc3)no2)C1,-13.25%
5,CC(C)(C(=O)NCC(N)=O)c1ccccc1F,-10.57%
6,NC(=O)c1ccc(N2CCCCC2)c(NC(=O)c2ccc(F)cc2F)c1,-3.643%
7,Cc1nc2[nH]cnc(NCCCN3CCOCC3)c-2n1,111.6%
8,O=C(CSC1=NS(=O)(=O)c2cc(F)ccc2N1)Nc1ccc(Cl)cc1,115.7%
9,Cc1ccc2c(c1)CCC21CCN(C(=O)CN(C)C)CC1.O=C(O)C(F)(F)F,-5.589%
10,COc1ccc(C(=O)N2C[C@H]3CC[C@@H]2CN(C)C3)cc1Cl,-11.94%
11,Cc1cc(CN2CCc3nc(C(C)C)nc(O)c3CC2)c(C)s1,120.7%
12,Cc1noc(C)c1CCC(=O)N1CCCN(Cc2cscn2)CC1,-9.58%
13,O=C(O)C(F)(F)F.O=C(c1ccc2ccccc2n1)N1CCC2(CCN2c2ncccn2)C1 (stereo not given),82.49%
14,COc1ccccc1CN1C[C@@H]2CN(Cc3cccnc3)CCO[C@@H]2C1.O=C(O)C(F)(F)F.O=C(O)C(F)(F)F.O=C(O)C(F)(F)F,-7.53%
15,CC(C)Nc1ncccc1C(=O)NC1CC(=O)N(CC(F)(F)F)C1 (stereo not given),5.646%
16,CC(C)[C@H](C)NC1CCN(c2ccc(-c3cscn3)cc2)CC1,-7.145%
17,COCCCNC(=O)c1cn(C(C)C)cc2c(=O)[nH]nc1-2,104.5%
18,Cc1ccc(C(=O)N2C[C@@H]3COC[C@]3(COCc3cccnc3)C2)cn1,-15.81%
19,CC(C)Cc1noc(CN2CCN(CCOc3ccc(Cl)cc3)CC2)n1,-9.815%
20,c1ccc2oc(N3CCC(c4nncn4C4CC4)CC3)nc2c1,-9.735%
21,CC(C)CCN1N=C(C(=O)N2CCCCCC2)S(=O)(=O)c2ccccc21,20.76%
22,COc1ncccc1CN1C[C@H](C(=O)N2CCCO2)[C@@H]2CCO[C@@H]2C1,0.1445%
23,CC(c1ncc(C(C)(C)C)o1)N1CCN(Cc2ccco2)CC1 (stereo not given),19.54%
24,CC1(C)Cc2cc(-c3cncn3CCNC3CCS(=O)(=O)C3)ccc2O1.Cl (stereo not given),102.8%
25,CS(=O)(=O)N1CCC(Oc2ccc(C(=O)NC3CCOC3)cc2Cl)CC1 (stereo not given),6.025%
26,Cc1nn(-c2ccccc2)cc1C(=O)N1CCCC1c1cnn(C)c1 (stereo not given),105.2%
27,Cc1nccn1-c1ccc(CNC(=O)c2ccc([S+](C)[O-])cc2)cn1 (stereo not given),4.955%

row,Structure (SMILES),Percent Effect
1,CCOC(=O)CN1CCC2(CCCN(CCOc3ccccc3)C2)C1 (stereo not given),101.8%
2,CNS(=O)(=O)c1ccc(CN2CCCN(c3ccccc3)CC2)cc1,23.15%
3,CSC(C)(C)CNC(=O)NCC[S+]([O-])c1ccccc1 (stereo not given),5.192%
4,CNC(=O)CN1CC[C@H]2CN(C(=O)c3cc[nH]n3)C[C@H]2C1.O=C(O)C(F)(F)F,106.6%
5,CN(CC(=O)N1CCCCC1c1nc(C(C)(C)C)cs1)C1CC1 (stereo not given),131.5%
6,CN(Cc1ccon1)c1nc(-c2ccccn2)nc2c1CCNCC2,-7.259%
7,O=C(Nc1cc(N2CCOCC2)ncn1)c1cnccn1,-2.836%
8,Cc1ccc(CNc2ccn(CCc3ccncc3)n2)s1,19.44%
9,O=C(c1nc(Cc2c[nH]c3ccccc23)no1)N1CCCCC1,107.9%
10,CCS(=O)(=O)CCN(CC1CCCO1)C1CCCC1 (stereo not given),-6.431%
11,Cc1nc(CCCNC(=O)c2cc(F)ccc2O)n[nH]1,85.21%
12,Cc1ncc(C(=O)N2CCC(C(=O)NC3CCCC3)C2)c(C)n1 (stereo not given),133.9%
13,O=C(NC1CC1)c1cc(NC(=O)N2CCOCC2)ccc1Cl,-10.77%
14,CC(c1cccc(-c2ccc(C(=O)O)cc2Cl)c1)N(C)C (stereo not given),-4.101%
15,CC(CNC(=O)N1CCS(=O)(=O)CC1)Cc1cccs1 (stereo not given),21.62%
16,Cc1nnc([C@@]23CCO[C@@H]2CCN(Cc2scnc2C)C3)o1,102.2%
17,COc1cccc(CNC(=O)C(C)n2ccnc2C(C)C)c1OC (stereo not given),-21%
18,Cn1ccc(CN2CCCC23CCN(Cc2ccccc2F)CC3)n1.O=C(O)C(F)(F)F.O=C(O)C(F)(F)F,125.7%
19,C[C@@H]1CN(Cc2cccc(F)c2)C[C@]12CCN(Cc1cccnc1)C2=O.O=C(O)C(F)(F)F.O=C(O)C(F)(F)F,107.3441%
20,Cc1nc2sccn2c1C(=O)N1CCc2c(nc(N)[nH]c2=O)C1,-0.7078%
21,CN(Cc1nnc(C2CC2)n1C)C1CCN(Cc2ccccc2)C1 (stereo not given),-8.297%
22,Cn1cnnc1CN1CCC2(CCC(=O)N(Cc3ccccc3)C2)CC1,-10.98%
23,Cc1cnn(CC2CN(Cc3nc4ccccc4n3C)CCO2)c1 (stereo not given),109.8%
24,O=C(O)c1ccc2c(c1)C1(CCCCC1)CN2C(=O)c1ccnnc1,-1.269%
25,COc1c(CNC(c2nccn2C)C(C)C)c(C)nn1C (stereo not given),-4.434%
26,CCN(Cc1noc(C)n1)C(=O)CCn1c(C)cc2ccccc21,-6.675%
27,Cn1ccc2c(C(=O)N3CCC(C(N)=O)CC3)cccc21,2.253%

row,Structure (SMILES),Percent Effect
1,CCNC(=O)c1ccnc(NCC2COc3cc(OC)ccc3C2)c1 (stereo not given),-7.933%
2,Cc1nc(N2CCOCC2)nc2c1CN(C(=O)Cc1ccccn1)CC2,6.226%
3,CCNC(=O)N1CC2=CC(C)(C)COc3ccc(OC)c(c32)C1,61.47%
4,Cc1ccc(F)cc1NS(=O)(=O)c1cc2c(c(C(=O)O)c1)OCCO2,117.8%
5,CC(=O)N[C@@H]1CN(CC(=O)NCc2ccccc2C)C[C@H]1C(C)C,-3.086%
6,N#Cc1cccnc1NCCNC(=O)N1CCCSCC1,-6.239%
7,CCn1cnnc1C1CCN(C(=O)c2ccc(Cl)s2)CC1,1.567%
8,CCOc1ccccc1C(=O)Nn1c(C)cc(C)cc1=O,121%
9,Cc1oncc1C(=O)N1CCC2(CCN(Cc3cccnc3)C2=O)C1.O=C(O)C(F)(F)F (stereo not given),107.4%
10,CCN1CC(C(=O)NC(C)(C)C(=O)OC)CC1=O (stereo not given),77.38%
11,Cc1nc(C)c(CNC[C@@]2(COc3cccnc3)C[C@@H](O)[C@@H](O)C2)s1.Cl.Cl,0.5308%
12,COc1cc(CNC(=O)NCc2c(C)cc(C)[nH]c2=O)ccc1C,1.509%
13,Cc1nc2c(c(N[C@@H](CO)C(N)=O)n1)Cc1ccccc1OC2,104.3%
14,Cc1cc(CN[C@@H](C)C(N)=O)c(C)s1,8.124%
15,C[C@@H]1CN(C(=O)CCN2CCCC2)CC[C@@]1(O)C1CCOCC1,18.72%
16,O=C(c1ccoc1)N1CCc2c(COCC3CC3)cncc2C1,-80.75%
17,Cc1nn(C)c2cnn(C(C)C(=O)NCc3cccnc3)c12 (stereo not given),10.06%
18,CC(C)(CO)Nc1cc(-c2ccncc2)ncn1,106.2%
19,COCCCNc1c(-c2ccc(Cl)cc2)c(=O)c1=O,75.4%
20,CC1CN(C(=O)c2sccc2Br)CCO1 (stereo not given),5.426%
21,Cc1cc(S(=O)(=O)NCc2cccc(C(=O)N3CCCC3)c2)c(C)s1,10.27%
22,CC(=O)N1CC(=O)N(c2ccsc2)CC12CCN(Cc1ccccn1)C2.O=C(O)C(F)(F)F (stereo not given),-6.842%
23,CNC(=O)CS(=O)(=O)Cc1ccc(OC)c(F)c1,-52.3%
24,CCCN1CCC(CC(=O)NCc2cc(O)ncn2)CC1,-6.133%
